This is a sample that favours compounds with a hit; in the whole collection about 11% have one here.
HCV inhibitor = HCV inhibition. Huh7.5.1 HCVcc-Cre infection, luciferase reporter, 44 h. Potency, µM (series often up to 41.8 µM), without a hit: top-dose activity change, negative = inhibition, usual class: inhibitors. 340,000 tested, 3.4% active. AID 651820; further: on the % scale 0 is the no-effect control and ±100 the full control effect
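A cell-based infection assay in which seeded cells (1,000 per well) receive test compound after 4 h, are inoculated with HCVcc-Cre at approximately 0.5 moi, and are incubated 44 h before luminescence detection.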
NS1 function inh = blocks influenza NS1 protein function. Potency, µM (highest dose often 46.1 µM), for the others: at the top dose activity, positive = more growth. 270,000 tested, 0.4% active; calls by dose curve; further: actives are rising curves; nearly all actives have a fitted effect of over 50% in size
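OD600 was taken as the measure of yeast growth restored by compound in an NS1-expressing S. cerevisiae strain. Cells had been washed out of glucose medium and diluted 1:100 into galactose -URA medium, pH 6.0.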
VACV Venus inh = inhibitors of vaccinia virus (Venus reporter). Potency, µM (doses to about 36.5 µM), for inactives: at the top dose activity change, negative = inhibition, usual class: inhibitors. 330,000 tested, 0.46% active. Vaccinia virus Venus reporter expression, fluorescence; calls by dose curve; tested in A549 cells; further: on the % scale 0 is the no-effect control and ±100 the full control effect; nearly all actives have a fitted effect of over 30% in size
Pf growth 96h = inhibits malaria parasite growth, 96 h. P. falciparum luciferase reporter growth, 96 h. Potency, µM (doses to about 28.7 µM), for inactives: at the highest dose activity change, negative = inhibition, hits mostly inhibitors. 320,000 tested, 6.9% active; further: on the % scale 0 is the no-effect control and ±100 the full control effect
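Erythrocytes infected with luciferase-expressing P. falciparum were dispensed at 2% hematocrit and 0.05% parasitemia (final), then incubated with compounds 96 hours at 37 C in 5% CO2. Luminescence after detection reagent addition reported growth.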
Vaccinia mCherry = inhibitors of vaccinia virus infection (mCherry reporter signal); Vaccinia virus mCherry reporter infection, fluorescence; Potency, µM (series often up to 36.5 µM), for the others: at the highest dose activity change, negative = inhibition, most hits filed as inhibitors; 310,000 tested, 0.63% active; AID 720579; calls by dose curve; tested in A549 cells; further: on the % scale 0 is the no-effect control and ±100 the full control effect; nearly all actives have a fitted effect of over 35% in size
Pf growth 48h = inhibits P. falciparum growth in the first generation, 48 h; P. falciparum luciferase growth in erythrocytes, 48 h; Potency, µM (titrated, usually from 28.7 µM), for the others: at the highest dose activity change, negative = inhibition, usual class: inhibitors; 310,000 tested, 5.9% active; further: on the % scale 0 is the no-effect control and ±100 the full control effect
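Parasite viability was followed by luminescence of a genomically integrated firefly luciferase. Cultures held 0.1% parasitemia at 2% hematocrit (final), incubated under 5% CO2 at 37 C.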
The depositor's hits bear a star; i = inactive; ? = inconclusive; nt = no result shown; [ ] = dose if it differs, or a comment. Unless noted, the call rests on the fitted dose curve; in most records, active means well fitted inhibition curve with a large enough effect; inconclusive means small, poorly fitted or top-dose-only effect, or another doubt; inactive means no such curve, though single readings can be large or run the other way. Potency means the concentration at half of the fitted maximal effect.

SMILES	HCV inhibitor	NS1 function inh	VACV Venus inh	Pf growth 96h	Vaccinia mCherry	Pf growth 48h
CCOc1ccc(S(=O)(=O)c2cn(Cc3cc(C)ccc3C)c3ccc(OCC)cc3c2=O)cc1	nt	nt	-14.9%	nt	-6.2%	nt
COc1ccc(C(CC(=O)N2CCCCC2)c2c(OC)cc(OC)c3ccc(=O)oc23)cc1 (configuration not stated)	-18.7%	-5.8%	-2.3%	?	1.2%	?
Cc1cccc(C)c1NC(=O)NCCCN1CCN(c2ccccc2)CC1	0.1%	nt	-10.9%	?	i	-1.1%
Cn1c(=O)[nH]c(=O)c2c1nc(N1CCOCC1)n2CC(O)COc1ccc2ccccc2c1 (configuration not stated)	2.3%	-8.5%	-16.1%	6.57µM*	i	-9.7%
CCC1CCCCN1S(=O)(=O)c1ccc(C(=O)Nc2nnc(C3CC3)o2)cc1 (configuration not stated)	?	-53.2%	-17.3%	?	?	13.1µM*
COc1ccc(-c2cc(C(=O)Nc3c(C)n(C)n(-c4ccccc4)c3=O)no2)cc1	4.8%	nt	-3.9%	8.28µM*	-8.0%	?
COc1ccccc1N1CCN(C(=O)Cc2c(C(=O)O)[nH]c3ccc(Cl)cc23)CC1	?	nt	-10.3%	i	-13.3%	10.4µM*
O=C(CCN1CCN(c2ccccc2F)CC1)c1ccc(Br)cc1	7.7%	-95.2%	-6.1%	0.0%	nt	4.1%
c1ccc(Cn2c(CN3CCCC3)nc3ccccc32)cc1	14.0%	18.3%	-14.1%	9.28µM*	-8.3%	?
COc1ccccc1CN1CC(C(=O)N2CCCCO2)CCC1=O (configuration not stated)	5.4%	-0.7%	-3.2%	36.3%	-13.9%	-14.2%
Cc1nn(CC(=O)N(C)C)c(=O)c2ccccc12	1.8%	-9.1%	nt	?	nt	12.7%
Cc1ccc(/C=C(\NC(=O)c2ccccc2)C(=O)NC2CCN(Cc3ccccc3)CC2)o1	-16.9%	12.0%	-14.5%	0.0%	-23.5%	?
O=C(Nc1ccccc1O)c1cc(S(=O)(=O)N2CCOCC2)c(Cl)cc1Cl	nt	-7.8%	-25.4%	147.4%	-22.7%	7.38µM*
O=C(/C=C/c1ccc(Cl)cc1Cl)N(Cc1ccccc1)C1CCS(=O)(=O)C1 (configuration not stated)	?	0.6%	-13.7%	-23.8%	-25.2%	3.9%
Cc1nnc(SCC(=O)N(C(C)C)C(C)C)[nH]c1=O	6.1%	-8.9%	3.5%	-9.0%	-6.5%	?
CNc1nc(N)c([N+](=O)[O-])c(NCC2CCCO2)n1 (configuration not stated)	-13.2%	1.2%	nt	-2.8%	nt	2.08µM*
O=C(COc1cccc(C(F)(F)F)c1)Nc1nnc(C2CC2)s1	-0.5%	nt	-10.4%	nt	i	nt
COc1cccc(C(=O)N=c2sc3cc(S(C)(=O)=O)ccc3n2C)c1	-0.5%	-2.5%	-14.2%	13.1µM*	-11.4%	98.7%
CCOC(=O)c1c(NC(C)=O)sc2c1CCC(C=O)=C2Sc1ccccc1	2.82µM*	-1.7%	-19.4%	?	?	nt
O=C(Nc1ncc(Cc2cccc(Cl)c2)s1)c1cccs1	22.4µM*	-101.4%	?	-0.4%	-27.8%	-5.0%
NC(N)=N/N=C/c1ccc(OCc2ccccc2Cl)cc1	?	-20.6%	?	0.131µM*	?	0.147µM*
CCN1C(=O)C(=Cc2cccc(OC)c2Oc2ccc([N+](=O)[O-])cc2[N+](=O)[O-])SC1=S	4.4%	4.0%	-25.0%	10.4µM*	?	5.22µM*
C/C(=N\NC(=O)c1c[nH]c2ccccc12)c1ccco1	-5.2%	4.2%	-0.4%	-31.6%	-11.6%	nt
COC(=O)NC(NC(=S)Nc1ccc([N+](=O)[O-])cc1)C(Cl)(Cl)Cl (configuration not stated)	?	-22.8%	?	-6.4%	?	11.7µM*
O=[N+]([O-])c1ccc(Cl)c(/C=N/NC(=S)Nc2ccccc2)c1	13.5%	4.3%	nt	?	nt	?
SMILES	HCV inhibitor	NS1 function inh	VACV Venus inh	Pf growth 96h	Vaccinia mCherry	Pf growth 48h
COc1ccc(Nc2ccc(S(=O)(=O)N3CCCCC3)cc2[N+](=O)[O-])cc1	?	2.4%	-3.3%	-25.0%	-6.0%	-15.0%
CCCCCCCC[n+]1cccc2c3ccccc3ccc21	1.41µM*	nt	?	31.7%	-27.3%	1.17µM*
Cn1c(SCC(=O)N2CCCc3ccccc32)nnc1-c1ccccc1	21.7%	6.1%	-19.9%	?	i	?
Cc1cc(-c2nnc3sc(C4CCCCC4)nn23)n[nH]1	15.3%	-0.6%	nt	?	nt	nt
O=C1CCC/C1=C\Nc1ccc(Cl)c([N+](=O)[O-])c1	-7.8%	-1.5%	-19.1%	22.1%	i	13.8%
CCc1ccc(OCC(=O)Nc2c(C(=O)c3ccccc3)oc3ccccc23)cc1	nt	nt	-4.1%	nt	-8.0%	nt
CCN1CCN(CCOc2ccc(Cl)cc2)CC1	-18.9%	0.3%	-6.1%	?	i	46.6%
COCc1cc(C)nc(SCC(=O)Nc2ccccc2C)c1C#N	-1.2%	-6.6%	-10.0%	?	-12.4%	-10.7%
COc1cccc(C(=O)CSc2nnc(CNc3nc(-c4ccccc4)cs3)n2C)c1	-6.1%	?	-21.9%	20.1%	nt	?
O=C(NC1CCCCCC1)c1ccc2c(c1)sc1nc(-c3ccccc3)cn12	nt	nt	-19.3%	nt	-20.0%	nt
Cn1c(C(=O)N2CCN(c3cccc(C(F)(F)F)c3)CC2)cc2sccc21	?	-70.8%	nt	9.28µM*	nt	4.0%
CCOc1ccccc1C(=O)Nc1nnc(C(C)C)s1	12.6µM*	-9.2%	-29.1%	1.1%	-8.1%	nt
Cc1c(C(=O)Nc2nccs2)sc2nc(-c3cccs3)cc(C(F)(F)F)c12	11.2µM*	8.5%	nt	?	nt	?
O=C(CN1C(=O)C2CCCCC2C1=O)OCn1nnc2ccccc2c1=O (configuration not stated)	8.0%	-6.0%	-14.1%	29.5%	-0.1%	10.3%
CC(N=C1NS(=O)(=O)c2ccccc21)C(=O)NCCCc1ccccc1 (configuration not stated)	?	-3.0%	-3.5%	13.6%	i	-26.2%
Nc1nc(Nc2ccccc2)nc(NCc2ccco2)c1[N+](=O)[O-]	?	-17.2%	?	?	-25.8%	?
C#CC1(O)CCCC2C3CCC4CC(OC(C)=O)CCC4(C)C3C(=O)CC21C (configuration not stated)	13.1%	nt	-9.1%	nt	-2.4%	nt
O=C(O)CCCC(=O)Nc1nc2n(n1)C(c1ccc(F)cc1)CC(c1ccc(Cl)cc1)N2 (configuration not stated)	-6.6%	15.5%	nt	0.8%[5.75 µM]	nt	-1.4%
c1csc(Cc2nn3c(-c4n[nH]c5c4CCC5)nnc3s2)c1	?	14.5%	-18.9%	?	?	?
Cc1cc(C)n2nc(C(=O)N3CCN(c4ccc([N+](=O)[O-])cc4)CC3)nc2n1	-7.9%	nt	nt	5.86µM*	nt	?
CN1C2CCC1/C(=C\c1ccccc1)C(=O)/C2=C\c1ccccc1	12.6µM*	-58.1%	nt	?	nt	1.04µM*
CS(=O)(=O)NNC(=O)c1cc2cc3ccccc3nc2s1	11.5%	nt	-2.3%	4.65µM*	i	2.8%
CCCCCC(=O)N[C@@H](c1ccccc1)[C@@H](O)C(=O)O[C@H]1C[C@@]2(O)[C@@H](OC(=O)c3ccccc3)C3[C@](C)(C(=O)[C@H](O)C(=C1C)C2(C)C)[C@@H](OC1OCC(O)C(O)C1O)C[C@H]1OC[C@@]31OC(C)=O (some centres not stated)	-5.8%	-76.6%	-16.5%	0.165µM*	11.8%	?

From PubChem
